Shown are actives, neighbours in structure and some others; about 1.6% of the full set was active somewhere.
KCNQ2 pot: potentiators of rat KCNQ2 potassium channel | 310,000 tested, 0.54% active | B-score at 10 µM | CHO-K1 KCNQ2, FluxOR thallium flux fluorescence; active compounds read high | Potassium voltage-gated channel subfamily KQT member 2 (Rattus norvegicus), O88943;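 active = fluorescence ratio B-score at least 3 SD of library B-scores, with initial fluorescence B-score within 3 of them, cut at about 5.3 in these data; same plate scores as AID 2156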;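 also: B-score of peak minus minimum over baseline fluorescence ratio after K+ and Tl+ stimulus; positive B-score means potentiation of KCNQ2 with more thallium influx and brighter signal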
KCNQ2 inh: rat KCNQ2 potassium channel inhibitors, primary screen, cell-based, CHO-K1, FluxOR thallium flux, B-score; Potassium voltage-gated channel subfamily KQT member 2 (Rattus norvegicus), O88943; 20 min; active compounds read low; B-score at 10 µM; 310,000 tested, 1.1% active; AID 2156, 2009;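 active = fluorescence ratio B-score at most minus 3 library SDs, with starting brightness B-score within 2 library SDs, cut at about -5.5 in these data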
Kir21 conf inh: mouse Kir2.1 channel blockers, retest, confirmation, cell-based, FluxOR thallium flux, duplicate; shares compounds with KCNQ2 pot; Kir2.1-expressing cells, FluxOR thallium flux fluorescence; active compounds read low; Tl flux remaining, % of negative control (active compounds read low), % at 10 µM; 2,300 tested, 41% active;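 active = Primary-screen hit whose thallium flux fell at least 3 control SD below untreated wells in both duplicates, with normal baseline fluorescence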;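 also: 0% = blank wells without stimulus and 100% = stimulated no-compound controls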
HEK293 ctr: alters thallium flux in parental HEK293 cells, Kir2.1 counter-screen; AID 2105; 2,300 tested, 19% active; FluxOR signal as % of negative control (100 = no effect), % at 10 µM; FluxOR thallium flux fluorescence; 0% = unstimulated blank wells; shares compounds with KCNQ2 pot;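 active = dye signal at least 3 control SD above or below untreated wells in both duplicates, raw fluorescence within 3, either direction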;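 also: percent is based on the flux ratio of peak minus minimum fluorescence over baseline F0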
CHO-K1 ctr: nonspecific thallium flux increase in parental CHO-K1, confirmation, counter-screen for KCNQ2 potentiator project, cell-based, FluxOR thallium flux, duplicate | shares compounds with KCNQ2 pot | parental CHO-K1 cells, FluxOR thallium flux fluorescence; zero = vehicle mean+3SD, 100% = vehicle-minus-blank window | activity increase over 3SD of controls, % at 10 µM | 1,200 tested, 43% active | AID 2282, 2010;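 active = signal rise of at least 3 SD above the untreated control mean, in both duplicate wells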;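 also: counter screen of KCNQ2 potentiator hits so any rise reflects channel-independent effects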
KCNQ1 sel pot: human KCNQ1 channel potentiation off-target, confirmation, selectivity assay for KCNQ2 potentiator project, cell-based, CHO, FluxOR thallium flux; 1,200 tested, 28% active; CHO KCNQ1 stable, FluxOR thallium flux fluorescence; beyond 3SD, as % of vehicle-control signal; activation over 3SD threshold, % at 10 µM; shares compounds with KCNQ2 pot;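 active = fluorescence ratio rise of at least 3 SD of vehicle wells above their mean, in both replicate wells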;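 also: 0% = vehicle mean plus 3 SD and 100% = vehicle minus unstimulated blank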
KCNQ2 pot confirm: rat KCNQ2 channel potentiators, confirmation, cell-based, CHO, FluxOR thallium flux, duplicate; shares compounds with KCNQ2 pot; CHO-KCNQ2 cells, FluxOR thallium flux fluorescence; potentiation, less the hit threshold, % at 10 µM; 1,200 tested, 68% active;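 active = fluorescence ratio rising 3 SD or more over the vehicle control mean in both replicates, plus primary screen hit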;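 also: peak minus minimum thallium fluorescence divided by baseline after K/Tl stimulus; 0% = vehicle mean plus 3 SD and 100% = vehicle minus unstimulated blank difference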
Kir21 spec: mouse Kir2.1 channel activation off-target, confirmation, selectivity assay for KCNQ2 potentiator project, cell-based, HEK293, FluxOR thallium flux | activity over 3SD threshold, % at 10 µM | 1,200 tested, 2% active | shares compounds with KCNQ2 pot | HEK293 Kir2.1, FluxOR thallium flux fluorescence | AID 2345, 2010;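 active = fluorescence ratio rise of at least 3 SD above the vehicle-control mean, seen in both replicates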;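 also: 0% = vehicle mean plus 3 SD and 100% = vehicle minus no-stimulus blank window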
KCNQ2 W236L MoA: potentiators of retigabine-insensitive KCNQ2 W236L, mechanism study for KCNQ2 potentiator project, cell-based, rat KCNQ2 W236L, CHO, automated patch clamp; shares compounds with KCNQ2 pot; current increase over 3SD of negative controls (%), active compounds read high, % at 25 µM; AID 2558, 2010; automated patch clamp current; 940 tested, 10% active;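 active = current increase at least 3 SD of the untreated controls above them in both duplicate recordings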
Target sequence (O88943 whole entry W236L, looked up): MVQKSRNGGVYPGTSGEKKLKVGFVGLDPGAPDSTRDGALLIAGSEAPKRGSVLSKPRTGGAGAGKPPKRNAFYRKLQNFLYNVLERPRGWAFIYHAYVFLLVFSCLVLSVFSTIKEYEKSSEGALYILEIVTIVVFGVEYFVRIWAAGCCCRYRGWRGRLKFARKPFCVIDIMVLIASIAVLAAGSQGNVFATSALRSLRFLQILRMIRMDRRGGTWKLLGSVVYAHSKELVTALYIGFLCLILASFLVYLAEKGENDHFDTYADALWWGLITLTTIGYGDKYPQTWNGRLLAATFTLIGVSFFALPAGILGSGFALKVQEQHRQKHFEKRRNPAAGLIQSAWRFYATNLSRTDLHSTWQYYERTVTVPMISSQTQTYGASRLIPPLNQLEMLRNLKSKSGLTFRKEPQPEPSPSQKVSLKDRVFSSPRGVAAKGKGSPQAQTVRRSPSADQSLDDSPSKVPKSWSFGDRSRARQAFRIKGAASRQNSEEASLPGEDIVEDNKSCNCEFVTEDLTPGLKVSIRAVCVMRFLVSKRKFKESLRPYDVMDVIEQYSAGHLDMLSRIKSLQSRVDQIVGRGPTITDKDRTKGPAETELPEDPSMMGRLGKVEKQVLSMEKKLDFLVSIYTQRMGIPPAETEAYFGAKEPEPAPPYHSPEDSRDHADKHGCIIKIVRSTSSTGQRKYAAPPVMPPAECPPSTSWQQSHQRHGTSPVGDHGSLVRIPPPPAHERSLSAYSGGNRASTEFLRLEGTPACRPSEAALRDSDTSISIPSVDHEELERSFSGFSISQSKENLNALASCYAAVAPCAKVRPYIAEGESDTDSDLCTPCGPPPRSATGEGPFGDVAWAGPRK
An asterisk follows results filed as active; i = inactive; · = not tested or not shown.

SMILES | KCNQ2 pot | KCNQ2 inh | Kir21 conf inh | HEK293 ctr | CHO-K1 ctr | KCNQ1 sel pot | KCNQ2 pot confirm | Kir21 spec | others
COc1ccc(C[C@H]2CN3C(=NC[C@@H]3Cc3ccc(O)cc3)N2C[C@H](C)NC(=O)c2ccc(C)c(Br)c2)cc1 | · | i | 48%* | i | · | · | · | ·
C=CCN(CC=C)C(=S)NC(=O)c1ccc(-c2ccccc2)cc1 | 7.3* | i | i | 420%* | -3 | 22* | 89* | -4 | KCNQ2 W236L MoA=i
CCCCN(C(=O)CCn1c(=O)oc2ccccc21)c1ccccc1 | · | i | 49%* | i | · | · | · | ·
O=C(N/N=C/c1ccc(COc2ccc(Br)cc2)o1)c1ccc2c(c1)OCO2 | 5.7* | i | i | i | -5 | -28 | -11 | -29
CCOC(=O)CSc1nc(C2CC2)nc2ccccc12 | 0.54 | i | · | · | · | · | · | ·
Fc1ccc(N2CCN(Cc3c[nH]c4ccccc34)CC2)cc1 | 0.09 | i | 19%* | i | · | · | · | ·
Cc1ccc(CN=C(Nc2ccccc2)NC2CCCCC2)cc1 | · | i | 60%* | i | · | · | · | ·
COc1ccc2nc(Nc3nc(CSc4nc5ccccc5s4)cc(=O)[nH]3)nc(C)c2c1 | · | i | · | · | · | · | · | ·
CCOc1cc(CNc2ccc(N(C)C)cc2)cc(Br)c1OCC(=O)NC(C)(C)C | · | i | · | · | · | · | · | ·
CCC(C)(C)n1nnnc1C(c1cc2cccc(C)c2[nH]c1=O)N1CCCC1 (stereo not given) | · | i | · | · | · | · | · | ·
N#Cc1c(C(F)(F)F)cc(-c2ccccc2)nc1SCc1nc(N)nc(N2CCOCC2)n1 | 10* | i | i | i | -19 | -22 | 17* | -17 | KCNQ2 W236L MoA=i
CC(=O)Nc1ccc(NC(=O)c2nc(S(=O)(=O)Cc3ccccc3)ncc2Cl)cc1 | · | i | · | · | · | · | · | ·
COc1ccc(OC)c(S(=O)(=O)NC2CCSc3ccccc32)c1 (stereo not given) | · | i | · | · | · | · | · | ·
CCC(C)NC(=O)NCc1ccccc1F (stereo not given) | · | i | · | · | · | · | · | ·
COc1cc(NC(=O)NNC(=O)c2cc3occc3n2C)cc(OC)c1OC | · | i | · | · | · | · | · | ·
COc1ccc(OCC2CCNCC2)cc1 | · | i | · | · | · | · | · | ·
CCOC(=O)c1n[nH]n2c1nc(=S)c1ccccc12 | 8.2* | i | i | 391%* | -24 | -13 | 43* | 1.3* | KCNQ2 W236L MoA=i
COc1ccc(Cl)cc1NC(=O)NC(C)C | · | i | · | · | · | · | · | ·
COCCNC(=O)c1ccccc1NC(=O)CCSc1ccccc1 | 1.2 | i | · | · | · | · | · | ·
COc1ccccc1NC(=O)Nc1cc(C(C)C)ccc1C | 1.2 | i | · | · | · | · | · | ·
CC(NCCC(Cc1ccccc1)c1ccco1)c1ccccc1 (stereo not given) | · | i | 39%* | i | · | · | · | ·
O=C(NCc1ccccc1)c1noc2c1CCCC2 | · | i | · | · | · | · | · | ·
CCOC(=O)c1sc(NC(=O)Cc2c(F)cccc2Cl)nc1C | · | i | · | · | · | · | · | ·
COc1ccccc1CNCC(O)(c1ccc(F)cc1)c1ccc(F)cc1 | · | i | 53%* | i | · | · | · | ·
C/C(=C\c1ccccc1)C(=O)Nc1ccc(Cl)cn1 | · | i | · | · | · | · | · | ·
SMILES | KCNQ2 pot | KCNQ2 inh | Kir21 conf inh | HEK293 ctr | CHO-K1 ctr | KCNQ1 sel pot | KCNQ2 pot confirm | Kir21 spec | others
CCC(C(=O)OC(C)C(=O)Nc1ccc(Cl)cn1)c1ccccc1 (stereo not given) | · | i | 58%* | 68%* | · | · | · | ·
Cc1cc(NC(=O)CSc2nnc(COc3ccccc3)n2Cc2ccco2)no1 | 0.85 | i | · | · | · | · | · | ·
COc1ccc(CC(=O)NC2CCS(=O)(=O)C2)cc1 (stereo not given) | 0.68 | i | · | · | · | · | · | ·
O=C(O)/C=C/C(=O)OC1CC2CCC1C2 (stereo not given) | · | i | · | · | · | · | · | ·
C=CCN(c1ccccc1)S(=O)(=O)c1ccc2c(c1)N(C(C)=O)CCO2 | 0.13 | i | · | · | · | · | · | ·
O=S(=O)(Nc1ccc(Cc2ccncc2)cc1)c1cccs1 | 0.96 | i | · | · | · | · | · | ·
Fc1ccc(Br)cc1C1C=C(c2ccc(Br)s2)Nc2ncnn21 (stereo not given) | · | i | · | · | · | · | · | ·
CS(=O)(=O)c1ccc(Cl)c(NC(=O)CSC(=S)N2CCCC2)c1 | · | i | · | · | · | · | · | ·
CCCCN(c1ccccc1)S(=O)(=O)c1cccc2cccnc12 | · | i | · | · | · | · | · | ·
COc1ccc(-c2csc(NC(=O)C3CCCCN3S(=O)(=O)c3ccccc3)n2)cc1 (stereo not given) | · | i | · | · | · | · | · | ·
Cc1cc(=O)[nH]c(SCC(=O)N2CCN(S(=O)(=O)c3ccccc3)C2)n1 | 0.13 | i | · | · | · | · | · | ·
Cc1cc(/C=C2\C(=N)N3N=CSC3=NC2=O)c(C)n1Cc1ccccc1 | · | i | · | · | · | · | · | ·
O=C(CN1CCSCC1)N/N=C/c1cccc(Cl)c1 | · | i | · | · | · | · | · | ·
CCOC(=O)c1c(NS(=O)(=O)c2ccc(Br)cc2)sc2c1CCC2 | 18* | i | i | 255%* | 41* | 87* | 59* | -26 | KCNQ2 W236L MoA=i
COc1cccc(CNC(=O)CSCc2cnn(-c3ccccc3)c2-n2cccc2)c1 | · | i | i | i | · | · | · | ·
COc1cccc(CC2(CO)CCCN(Cc3ccc(CN4CCCCC4)s3)C2)c1 (stereo not given) | 1.3 | i | · | · | · | · | · | ·
O=C(NC(=S)NCc1ccccc1)c1ccccc1F | 0.78 | i | · | · | · | · | · | ·
NC(=O)c1ccc(NC(=O)CSc2nnc(-c3ccncc3)n2Cc2ccco2)cc1 | · | i | · | · | · | · | · | ·
CCN(CC)C(=O)CSc1nnc(COc2ccccc2)n1N | · | i | · | · | · | · | · | ·
COC(=O)CSc1[nH]c2ccc(Br)cc2c1[N+](=O)[O-] | 6.5* | i | i | i | -22 | -13 | -24 | -23
